Assay results as given in PubChem BioAssay AID624133 (Broad Institute, 2012).
Among all 1,600 compounds or so, about 1,300 (81%) were called active. The rule behind the calls is not given here. So high a share suggests a set chosen from earlier hits. A selection follows. Results with a measured potency or affinity are listed apart.

Test: non-specific 3'UTR reporter inhibition in Clone20-Shn3RL – cell-based, Renilla luciferase, cherry-picked, counter-screen for Shn3 inhibitor project, dose response (AID 624133);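 note: 0% = neutral control wells and -100% = positive control wells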
Conditions: Clone20-Shn3RL cells, Renilla luciferase luminescence, 24 h; at 35 µM (top of the series) unless noted

| Compound | activity change, negative = inhibition |
| --- | --- |
| CCn1nnc2cc(C(=O)Nc3cc(Cl)ccc3C)ccc21 | -11.1% |
| CCOC(=O)c1c(C)[nH]c(C(=O)COC(=O)[C@H](C)N2C(=O)C3CCCCC3C2=O)c1C (some centres not stated) | -5% |
| O=C(Nc1cccc(-c2ccc(N3CCCCC3)nn2)c1)C(F)(F)F | -50% |
| Nc1c(Br)cc2c(c1Br)C(O)c1ccccc1-2 (configuration not stated) | 22.2% |
| CCCOc1ccc2oc(=O)c3c(c2c1)CCCN3C(=O)CN1CCN(c2ncccn2)CC1 | 133% |
| COc1ccc(CN(C(=O)CSc2nnc(-c3ccc(F)cc3)o2)c2ccc(F)cc2)cc1 | 16.7% |
| CSc1cccc(NS(=O)(=O)c2ccc3c(c2)CCN3C(C)=O)c1 | 400% |
| COc1cc(SC)ccc1C(=O)Nc1nc2ccccc2[nH]1 | -90% |
| Cc1cccc(CSc2cccc3cccnc23)c1 | 49.1% |
| O=C(NCc1ccccc1C(F)(F)F)c1cccc2c1C(=O)c1ccc(N3CCC(N4CCCCC4)CC3)cc1S2(=O)=O | -33.6% |
| CC(C)n1c(/C=C/[C@@H](O)C[C@@H](O)CC(=O)O)c(-c2ccc(F)cc2)c2ccccc21 | -100% |
| O=c1cc(-c2ccc(O)cc2)oc2ccc3ccccc3c12 | 91.7% |
| Cn1cc([N+](=O)[O-])c(C(=O)Nc2sc3c(c2C#N)CCC3)n1 | -10.8% |
| O=C(COC(=O)/C=C/c1ccc(OC(F)F)cc1)Nc1ccc2[nH]c(=O)[nH]c2c1 | -21.3% |
| O=C(Nc1nc2cc3c(cc2s1)OCCO3)C1=COCCO1 | 45.8% |
| Cc1cccc(-c2noc(CN(C(=O)C(c3ccccc3)c3ccccc3)C(C)C)n2)c1 | -29.9% |
| CC1=NOC(=O)/C1=C\c1ccc(-c2ccccc2Br)o1 | 35.7% |
| COc1ccc(NS(=O)(=O)c2ccc3ccccc3c2)c2ncccc12 | 293% |
| Cc1nc2scc(C)n2c(=O)c1S(=O)(=O)Nc1ccc(N2CCOCC2)c(Cl)c1 | 62.5% |
| Nc1nnc(SCC(=O)Nc2ccc(N3CCOCC3)cc2)s1 | 45.8% |
| CCOc1cc(/C=C2\C(=O)ON=C2C)ccc1OCc1ccccc1 | -100% |
| O=C(Nc1ccc(Cl)cc1)Nc1ccc(N2CCCC2)c(S(=O)(=O)Nc2ccccc2Cl)c1 | -17.1% [at 16 µM] |
| COc1ccc(CNC(=O)C(c2ccc(C)cc2)N(Cc2cccs2)C(=O)c2ccc3c(c2)OCCO3)cc1 (configuration not stated) | 50% |
| COc1ccc(CCNC(=O)CCC(=O)N2CCOc3ccc(Cl)cc32)cc1OC | -107% |

| Compound | activity change, negative = inhibition |
| --- | --- |
| CCc1ccc(OCCNc2cc(N3CCNC(C)C3)ccc2[N+](=O)[O-])cc1 (configuration not stated) | -83.3% |
| O=S(=O)(c1ccc(Cl)cc1)n1ccc2cccnc21 | 6.94% |
| Cc1ccc(C)c(S(=O)(=O)Nc2ccc(-n3cnnn3)cc2)c1 | 276% |
| COc1ccc(C(=O)OCC(=O)Nc2ccc3[nH]c(=O)[nH]c3c2)cc1 | 62.5% |
| Cc1ccccc1NC(=O)CSc1nc2ccccc2c(=O)n1C | 10% |
| COc1ccc(N2C(=O)C(CC(=O)Nc3ccccc3)N(Cc3ccc(OC)c(OC)c3)C2=O)cc1 (configuration not stated) | 84.7% |
| CCCCC[C@H]1CN(Cc2ccc(OC)cc2)C(=O)[C@@H]1CC(=O)NCc1ccccc1 | 196% |
| COCCn1c(C)cc(C2=NNC(=NC3CC3)SC2)c1C | 10% |
| Cc1ccc(S(=O)(=O)Nc2cccc3ncccc23)s1 | -66.7% |
| Cc1nc(SCC(=O)Nc2nc3ccccc3s2)c(C#N)c(C)c1C | -8.33% |
| COc1ccc(NS(=O)(=O)c2ccc(OC)c(N(C)S(=O)(=O)c3ccc(Cl)cc3)c2)cc1 | -58.3% |
| Cc1ccc(NC(=O)c2cc3ccccc3oc2=O)cc1S(=O)(=O)N(C)C | 45.2% |
| Cc1cccc(C)c1NC(=O)CN(C)C(=O)c1cc(S(=O)(=O)N(C)C)ccc1N1CCCC1 | 41.7% |
| Cc1nc2ncnn2c(C)c1Cc1cccc(F)c1 | 25% |
| Cn1cc(CN(CCO)Cc2cccs2)c(-c2cccc(Cl)c2)n1 | 16.7% |
| COc1ccc(C(=O)Cn2c(C(=O)/C=C/c3ccccc3)nc3ccccc32)cc1 | 170% |
| O=C(O)c1cccc(COc2ccccc2Cl)c1 | -10% |
| COc1ccc(OCc2cccc(C(=O)O)c2)cc1 | 107% |
| Oc1c(C(c2cccs2)N2CCC3(CC2)OCCO3)sc2ncnn12 (configuration not stated) | 151% |
| CCN1C(=O)[C@H]2[C@@H](c3ccc(-c4ccc(OC)cc4)cc3)N3CCC[C@@]3(C(=O)OC)[C@H]2C1=O | -39.3% |
| COC(=O)[C@@]12CCCN1[C@H](c1ccc(-c3ccc(OC)cc3)cc1)[C@@H]1C(=O)N(C)C(=O)[C@@H]12 | 47.2% |
| CCCCN1CC(COCc2ccccc2)Oc2cccc(Oc3ccc(C)cc3)c2S1(=O)=O (configuration not stated) | 130% |
| CCCCN1CC(COCc2ccccc2)Oc2cccc(Oc3cc(C)c(C)c(C)c3)c2S1(=O)=O (configuration not stated) | 300% |
